High-throughput results: PubChem, several laboratories
tim10-1 inh: growth inhibitors of tim10-1 mutant yeast, primary screen, luminescence, uHTS; S. cerevisiae tim10-1 ts strain growth, BacTiter-Glo, 24 h; inhibition, % at 20 µM; hit rate 2.2% among 330,000;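 active = inhibition of at least 40%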;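 note: mutant grown at 25 °C; 0% = DMSO wells with yeast and 100% = wells holding no yeast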
NLRP3 yeast inh: NALP3 inflammasome inhibitors in reconstituted yeast, primary screen, luminescence, uHTS; Yeast reconstituted NLRP3/ASC/caspase-1, beta-gal luminescence, 24 h; inhibition, % at 10 µM; hit rate 0.39% among 330,000; AID 2825, 2010;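 active = inhibition of 50% or more; inactive = inhibition below 50%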;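 note: plate controls were induced DMSO wells for no effect and uninduced yeast grown without galactose for full effect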
TIM10 inh: growth inhibitors of isogenic TIM10 control yeast, primary screen, counter-screen for tim10-1 yeast inhibitor project, luminescence, uHTS; inhibition, % at 10 µM; S. cerevisiae TIM10 strain growth, BacTiter-Glo luminescence, 24 h; hit rate 1.4% among 330,000;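 active = inhibition of 40% or more at the single tested concentration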;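 note: wild-type TIM10 isogenic control strain grown at permissive 25 °C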
PfHsp90 yeast 2: growth inhibition of PfHsp90-expressing yeast, primary screen, antimalarial PfHsp90 inhibitor project, S. cerevisiae, BacTiter-Glo luminescence, single point, set 2 | BacTiter-Glo ATP, 48 h; yeast lacking PDR1 and PDR3 efflux regulators | inhibition, % at 9.4 µM | hit rate 0.32% among 310,000 | AID 504621, 2011;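 active = every replicate shows inhibition above about 80%, whatever the replicate mean, limit read from the data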;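 note: 0% = DMSO neutral controls and 100% = 20 µM radicicol positive controls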
tim23-1 inh: growth inhibitors of tim23-1 mutant yeast, primary screen, luminescence, uHTS. hit rate 1.3% among 330,000. AID 463212, 2010. inhibition, % at 20 µM. S. cerevisiae tim23-1 growth, BacTiter-Glo luminescence, 24 h;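 active = growth inhibition of the mutant yeast at or above 50%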;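 note: temperature-sensitive mutant grown at 25 °C; plate controls were DMSO-treated mutant yeast for no effect and medium wells lacking yeast for full effect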
tim10 confirm: growth inhibitors of wild-type TIM10 yeast, confirmation, counter-screen for tim10-1 synthetic lethality project, single concentration, luminescence, S. cerevisiae; shares compounds with TIM10 inh; S. cerevisiae tim10 strain growth, BacTiter-Glo luminescence, 24 h; inhibition, % at 10 µM; hit rate 63% among 4,600; AID 463215, 2010;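 active = inhibition of yeast growth at or above a set limit in either of two replicates at 10 µM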;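 note: this counterscreen used the strain with wild-type TIM10; 0% = yeast with DMSO and 100% = medium wells lacking yeast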
Active calls of the source: *; x = no result given. This is a sample that favours compounds with a hit; in the whole collection about 3.7% have one here.

SMILES | tim10-1 inh | NLRP3 yeast inh | TIM10 inh | PfHsp90 yeast 2 | tim23-1 inh | tim10 confirm
COc1cc(OC)cc(-c2nc3ccccc3c(=O)n2OC(=O)c2ccc(C)c(C)c2)c1 | 37 | 34 | 50* | 10 | 49 | 25
Cc1ccccc1OCCNC(=O)/C=C/c1ccccc1 | 2 | 18 | -22 | 1 | 10 | x
Cc1nnc(NC(=O)CN2CCN(Cc3ccc(F)cc3Cl)CC2)s1 | -10 | -4 | -4 | 0 | -8 | x
O=C(Oc1ccc(OC(=O)c2ccco2)c(S(=O)(=O)c2ccc(Cl)cc2)c1)c1ccco1 | 25 | 6 | 49* | -53 | 32 | -6
CC(c1ccc(F)cc1)n1c(-c2ccc3ccccc3n2)n[nH]c1=S (stereo not drawn) | 6 | 17 | 46* | -48 | 49 | 23
O=C(Nc1cc(Cl)ccc1N1CCOCC1)c1ccc(Br)o1 | 18 | 9 | 15 | -39 | 10 | x
c1ccc(Cn2cnc3ccccc32)cc1 | 0 | -24 | -10 | -7 | -8 | x
COCCN=c1scc(-c2ccco2)n1/N=C/c1ccc(O)c(O)c1O | -5 | 18 | 26 | x | -14 | x
O=c1oc2ccccc2c(Nc2cccc3ccccc23)c1[N+](=O)[O-] | 31 | 28 | 49* | 1 | 39 | 36*
C=CCNC(=O)C12CCC(C)(C(=O)[C@H]1Br)C2(C)C (stereo partly drawn) | 12 | -2 | 42* | 11 | 12 | -20
CC(C)(C)c1cc(NCCCn2ccnc2)n2ncc(-c3ccc(Cl)cc3)c2n1 | 35 | 19 | 60* | x | 21 | 60*
Cc1ccc(S(=O)(=O)Nc2ccc(-c3nc4ccc(C)cc4s3)cc2)cc1 | 10 | 11 | -2 | -22 | 8 | x
CCN(c1ccccc1)S(=O)(=O)c1ccc(Cl)c(NC(=O)COC(=O)c2cc(O)c3ccccc3c2O)c1 | 28 | 12 | 45* | x | 35 | 32*
COc1cccc(OCC(O)CN2CCN(c3ccccn3)CC2)c1 (stereo not drawn) | -11 | -8 | -12 | -6 | -2 | x
Cc1cn(C(=O)C(C)N2C(=O)c3ccccc3C2=O)c(C)n1 (stereo not drawn) | 8 | -24 | 7 | x | 16 | x
Cc1cccc(-n2c(C)c(-c3ccccc3)[nH]c2=S)c1 | 33 | 14 | 43* | -20 | 44 | 38*
COc1cccc(N(C(=O)Cn2nnc(-c3cccs3)n2)C(C(=O)NC2CCCCC2)c2ccncc2)c1 (stereo not drawn) | 14 | -5 | 10 | -87 | -8 | x
C#CCOc1nc(Nc2cccc([N+](=O)[O-])c2)nc(OCC#C)n1 | 36 | 11 | 41* | -5 | 41 | 42*
CCc1c(C)nc2ncnn2c1N1CCN(S(=O)(=O)c2ccc(OC)cc2)CC1 | 5 | -9 | 12 | 2 | 14 | x
Cc1ccc(NC(=O)C2CCN(S(=O)(=O)c3ccc4c(c3)OCCO4)CC2)c(O)c1 | -8 | 10 | 0 | 7 | 14 | x
Cc1cc(Nc2cccc(Cl)c2)nc(-c2ccccc2O)n1 | 18 | 0 | 42* | -44 | 19 | 41*
Cc1ccc([N+](=O)[O-])cc1N=C(c1cccc(Br)c1)N1CCOCC1 | 39 | 14 | 32 | 33 | 36 | x
CCc1ccc(OCC(=O)N2CC(C(N)=O)Oc3ccccc32)cc1 (stereo not drawn) | 5 | 10 | 13 | 34 | 5 | x
Cn1c(NC2CCCCC2)cc(=O)n(C)c1=O | 4 | 10 | -11 | -8 | 2 | x
Cc1c(C(=O)NC(=S)Nc2ccccc2N2CCCC2)cccc1[N+](=O)[O-] | 39 | 21 | 42* | -9 | 42 | 32*
SMILES | tim10-1 inh | NLRP3 yeast inh | TIM10 inh | PfHsp90 yeast 2 | tim23-1 inh | tim10 confirm
NS(=O)(=O)c1cccc(NC(=O)COC(=O)CN2C(=O)c3ccccc3C2=O)c1 | 0 | 10 | 11 | 12 | 4 | x
CC(C)CN1C(=O)c2ccc(C(=O)Nc3ccccc3C(=O)O)cc2C1=O | 15 | 6 | 10 | -13 | 16 | x
Fc1ccc(-c2nnn3c2nc(NCc2ccccc2)c2ccccc23)cc1 | 0 | -4 | -12 | 1 | 0 | x
CC(C)c1ccc(NS(=O)(=O)c2ccc(Cl)nc2)cc1 | 4 | 4 | 17 | -13 | 22 | x
COc1ccc(-c2ccc(SCC(=O)c3cccs3)nn2)cc1 | 20 | -75 | 43* | x | 13 | 29
O=C(CCN1CCOCC1)c1ccc2c(c1)OCCO2 | 8 | -2 | 13 | 0 | 12 | x
C=C1CCN([C@H](C(=O)O)C(C)C)S(=O)(=O)c2ccccc21 | -2 | 13 | 11 | x | 2 | x
COc1ccc(C2CC(=O)C(C=NCC(C)C)=C(O)C2)cc1 (stereo not drawn) | -9 | 26 | 97* | -26 | 8 | 1
O=C(CSc1nc(-c2ccccc2)ns1)NCC1CCCO1 (stereo not drawn) | 4 | 11 | 0 | -3 | 5 | x
CC(C)CCn1c(N2CCN(c3cccc(Cl)c3)CC2)nc2c1c(=O)[nH]c(=O)n2C | 27 | 2 | 41* | -18 | 21 | -8
O=C(Nc1ccc(F)cc1)C1CCN(S(=O)(=O)c2ccc3[nH]c(=O)oc3c2)CC1 | -8 | 6 | 74* | 11 | -7 | 6
CC1(C)C([N+](=O)[O-])C(c2ccc(Cl)cc2)NC(c2ccc(Cl)cc2)C1[N+](=O)[O-] (stereo not drawn) | 37 | -13 | 42* | -14 | 30 | 38*
O=C1/C(=C\c2ccc(Br)o2)Cc2ccccc21 | 14 | -8 | 20 | 27 | 27 | x
COc1cc(NC(=O)CSc2cc(C)c3cc(C)cc(C)c3n2)c(C(=O)O)cc1OC | 10 | -9 | 45* | 7 | 40 | 18*
C#CCOCCOCCOCCNc1nc(N2CCN(C(=O)Cn3cc(CCCN=C(N)N)nn3)CC2)nc(N2CCN(C(=O)[C@H](C)n3cc(CCCN=C(N)N)nn3)CC2)n1 | -4 | 6 | 61* | 14 | -10 | -8
Fc1ccc(-c2cc3nc(-c4ccccc4)cc(N4CCOCC4)n3n2)cc1 | 2 | 28 | 0 | -19 | -7 | x
O=C(NC1=NCCS1)C12CC3CC(C1)CC(C(=O)NC1=NCCS1)(C3)C2 | -11 | 11 | -5 | 18 | 4 | x
COc1ccccc1Cn1c(/C=C/c2ccccc2)nc2ccccc21 | 30 | 23 | 42* | -5 | 29 | -22
COc1cc(NC(=S)Nc2cccc(C)n2)cc(OC)c1OC | 37 | 27 | 47* | -7 | 17 | 30*
Cc1cc(CC(C)C)n(-c2nc3ccccc3c(=O)n2OCc2ccccc2)n1 | 34 | 0 | 40* | x | 38 | 37*
c1ccc(-c2onc3cc4c(cc23)OCCO4)cc1 | 33 | 35 | 44* | -16 | -3 | 52*
